Compounds with a hit are over-represented: about 3.6% of the library has one in this group of screens.
D1 PAM = human D1 dopamine receptor positive modulation; P21728; HEK293 TREx D1 cells, calcium flux, dopamine EC20 potentiation; potentiation, % at 10 µM; 360,000 compounds, 0.036% hits; AID 504651; in the data active = potentiation above about 30%
Target sequence (P21728 whole entry, looked up): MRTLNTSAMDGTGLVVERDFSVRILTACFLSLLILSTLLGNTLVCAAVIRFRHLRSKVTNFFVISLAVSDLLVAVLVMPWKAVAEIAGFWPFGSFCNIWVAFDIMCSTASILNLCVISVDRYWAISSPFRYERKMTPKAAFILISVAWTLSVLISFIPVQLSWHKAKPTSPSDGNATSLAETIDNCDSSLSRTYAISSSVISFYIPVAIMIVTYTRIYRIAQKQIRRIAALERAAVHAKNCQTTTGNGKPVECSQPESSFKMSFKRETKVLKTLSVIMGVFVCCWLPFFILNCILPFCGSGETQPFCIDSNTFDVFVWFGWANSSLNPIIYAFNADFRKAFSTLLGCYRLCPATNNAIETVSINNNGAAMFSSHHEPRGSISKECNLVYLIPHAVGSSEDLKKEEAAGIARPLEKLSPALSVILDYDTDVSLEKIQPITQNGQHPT
TRHR agonist = agonists of human TRH receptor; P34981; TRHR cells, calcium flux fluo-8, FDSS agonist mode; activation, % at 2 µM; 360,000 compounds, 0.18% hits
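Read-out: compound-evoked intracellular calcium rise in TRHR cells, fluo-8 dye, kinetic FDSS fluorescence at 1 s/cycle following a 10-cycle baseline. Cells cultured overnight before dye loading (30 min–1.5 h, RT).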
TRHR PAM = allosterically enhances the human TRH receptor. P34981. TRHR cells, fluo-8 calcium fluorescence, EC20 TRH enhancement. enhancement, % at 2 µM. 360,000 compounds, 0.66% hits; in the data active = enhancement above about 30%
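Enhancer read-out: after compound pinning and an initial kinetic agonist-mode read, an EC20 of TRH (10 nM final) was injected and fluo-8 calcium signal (Ex 480/Em 530) followed at 1 s/cycle for 100 cycles in TRHR-expressing cells.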
LDHA inh = blocks human lactate dehydrogenase A; AID 1347041; activity change, % (values are at about 110 or 230 µM); purified LDHA, NADH/diaphorase-resazurin fluorescence; stronger effect = lower value; 480,000 compounds, 0.15% hits; in the data active = activity change below about -30%
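Resorufin fluorescence (ex540/em590), read at 0 and 20 min after diaphorase/resazurin addition, reports the NADH left after a 5 min room-temperature reaction of 2 nM human LDH5 with 0.06 mM NADH and 0.2 mM pyruvate.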
D1 antagonist = blocks dopamine activation of the human D1 receptor; P21728; HEK293 TREx D1 cells, calcium flux, dopamine EC80; stronger effect = lower value; activity change, negative = inhibition, % at 10 µM; 360,000 compounds, 3.2% hits; in the data active = activity change below about -30%
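Calcium flux readout: force-coupled, inducible Hek293 Trex D1 line, cells induced overnight at 30 C with tetracycline, dye-loaded 30–90 min at RT. Antagonism scored against EC80 dopamine challenge given 180 s after compound.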
D1 agonist = agonists of human D1 dopamine receptor; activation, % at 2 µM; HEK293 T-REx D1 cells, calcium flux, agonist mode; 360,000 compounds, 1% hits; P21728
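Agonism was scored from calcium flux recorded over 180 s (1 read/s) after pintool compound addition, following a 10-cycle baseline. Cells were inducible force-coupled HEK293 TREx D1, plated overnight at 30 C and loaded with no-wash calcium dye.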
Hits are given with their value; 0 = inactive; - = no result given; ! = not confirmed by another sample. Cut-off read from the data, not from the text of the source, unless noted: active = activation above about 30%; inactive = the rest.

SMILES | D1 PAM | TRHR agonist | TRHR PAM | LDHA inh | D1 antagonist | D1 agonist
COc1ccc(S(=O)(=O)c2c(Nc3cccc(C)c3C)sc(C(=O)c3ccccc3)c2N)cc1 | 0 | 0 | 0 | 0 | 0 | 38
O=C(Cn1cnc2c(nnn2-c2ccccc2)c1=O)NCc1ccc(F)cc1 | 0 | 0 | 0 | 0 | -60 | 0
CCCSCCCNC(=O)CN1C(=O)COc2ccc(S(=O)(=O)N3CCCC3)cc21 | 0 | 0 | 0 | 0 | -38! | 0
CC(OC(=O)c1cnccn1)C(=O)Nc1nc(-c2cccc([N+](=O)[O-])c2)cs1 (stereo unspecified) | 0 | 0 | 0 | 0 | -32 | 0
CC(=O)c1cccc(NS(=O)(=O)c2cccc(S(=O)(=O)c3ccc(Br)cc3)c2)c1 | 0 | 0 | 0 | 0 | -41 | 0
CCOc1ccc(N2CC(c3nc4ccccc4n3Cc3cccc(Cl)c3)CC2=O)cc1 (stereo unspecified) | 0 | 0 | 0 | 0 | -34 | 0
CC1C/C(=C/c2cccn2C)C(=O)/C(=C/c2cccn2C)C1 (stereo unspecified) | 0 | 82 | 35 | 0 | 0 | 198
COC(=O)c1ccc(C(=S)NCC2(N(C)C)CCCCC2)cc1 | 0 | 0 | 0 | 0 | -30 | 77
CCc1c(C(=O)NC2CCN(C(C)C)CC2)csc1C | - | - | - | 0 | - | -
O=C(CN1C(=O)NC(Cc2ccccc2)C1=O)Nc1ccc(F)cc1 (stereo unspecified) | 0 | 0 | 0 | 0 | -86 | 0
COc1cccc(Nc2n[nH]nc2C(=O)Nc2ccc(C)cc2Br)c1 | - | - | - | 0 | - | -
CCSc1nc2c(c(=O)[nH]c(=O)n2C)n1CCC(C)C | - | - | - | 0 | - | -
CC(C)NC(=O)c1ccc2c(c1)CCCN2C(=O)c1ccc(Cl)cc1 | - | - | - | 0 | - | -
O=C(Nc1ccc(Cl)cc1)Nc1ccon1 | 0 | 0 | 0 | 0 | 0 | 0
Cc1ccc(NC(=O)C2CCN(c3nc(C)nc4oc(C)c(C)c34)CC2)c(Cl)c1 | - | - | - | 0 | - | -
O=C(Cn1cnc2c(cnn2-c2ccc(Cl)cc2)c1=O)N1CCN(c2ccccc2)CC1 | 0 | 0 | 0 | 0 | -32 | 0
Cc1ccc(NS(=O)(=O)c2ccc(C(=O)N3CCCCCC3)cc2)cc1 | 0 | 0 | 0 | 0 | 0 | 31
Cc1ccc(C(=O)c2cc3c(cc2N)OCCO3)cc1 | 0 | 0 | 0 | 0 | -76 | 0
CCCCCCCCCNC(=O)CC#N | - | - | - | 0 | - | -
COc1ccc(S(=O)(=O)NNC(N)=S)cc1 | 0 | 0 | 31 | 0 | 0 | 0
Cc1nnc(NC(=O)c2csc(NCC(C)C)n2)s1 | - | - | - | 0 | - | -
Cc1cc(/C=C2\C(=N)N3N=C(C(C)C)SC3=NC2=O)c(C)n1Cc1ccccc1 | 0 | 0 | 0 | 0 | -40 | 112
O=C(CNc1cccc(S(=O)(=O)N2CCCC2)c1)N1CCN(C(=O)c2cccs2)CC1 | - | - | - | 0 | - | -
O=C(NCc1coc(-c2cccs2)n1)c1ccc(N2CCCC2)c([N+](=O)[O-])c1 | - | - | - | 0 | - | -
Oc1ccccc1OCc1nc2ccccc2s1 | 0 | 0 | 0 | 0 | -31 | 0
SMILES | D1 PAM | TRHR agonist | TRHR PAM | LDHA inh | D1 antagonist | D1 agonist
CCN(CC)C(=O)c1sc2c(c1C)c(=O)n(-c1ccc(OC)cc1OC)c(=O)n2CC(=O)Nc1ccccc1 | 0 | 0 | 0 | 0 | 0 | 0
CCN1CCN(c2ccc(NC(=O)c3cc(OC)cc(OC)c3)cc2Cl)CC1 | - | - | - | 0 | - | -
COc1ccc(OC)c(NC(=O)COc2coc(CN3CCc4ccccc43)cc2=O)c1 | 0 | 0 | 0 | 0 | -36 | 0
O=C(O)CN1C(=O)/C(=C/c2ccc(-c3cccc(Cl)c3)o2)SC1=S | 0 | 0 | 32.0 | -62.6 | 0 | 0
Cn1c(C(=O)NCc2cccc(F)c2)cc2cc(S(=O)(=O)N3CCCCC3)ccc21 | 0 | 0 | 0 | 0 | -53.7 | 0
CCNC(=O)CN1CCN(c2ccnc3c(F)ccc(F)c23)CC1 | - | - | - | 0 | - | -
CCc1ccccc1-n1nnnc1SCC(=O)Nc1cc(C)on1 | 0 | 0 | 0 | 0 | 0 | 0
FC(F)(F)c1ccc(Cl)c(N/N=C/c2ccccc2)c1 | - | - | - | 0 | - | -
CCC(C)NS(=O)(=O)c1ccc(NC(=O)C(Sc2ccccc2)c2ccccc2)cc1 (stereo unspecified) | 0 | 0 | 0 | 0 | 0 | 0
O=C(NCc1ccco1)c1ccc(C(=O)NCc2ccco2)cc1 | - | - | - | 0 | - | -
Cn1nccc1C(=O)Nc1sc2c(c1C#N)CCCC2 | 0 | 0 | 0 | 0 | 0 | 0
O=C(Cc1cccs1)N=Nc1c(O)[nH]c2ccc(Br)cc12 | 0 | 0 | 0 | 0 | 0 | 0
CC1C/C(=C/c2ccncc2)C(=O)/C(=C/c2ccncc2)C1 (stereo unspecified) | 0 | 0 | 0 | 0 | -32 | 0
CCCCOC(=O)c1ccccc1N1C(=O)C2C3CCC(C3)C2C1=O (stereo unspecified) | 0 | 0 | 0 | 0 | -32.3 | 0
Cc1cc(C)c(CNCc2ccco2)c(C)c1 | - | - | - | 0 | - | -
COC(=O)c1ccc(Cl)c(Cl)c1 | - | - | - | 0 | - | -
CCC(CC)C(=O)N1CCN(C(=O)c2ccccc2C(=O)c2ccc(F)cc2)CC1 | - | - | - | 0 | - | -
COc1ccc(-[n+]2c(C)cc(/C=C3\Sc4ccccc4N3C)cc2C)cc1 | 0 | 73 | 66 | 0 | 0 | 78
O=C(CN1CCN(Cc2nc3ccccc3o2)CC1)NC1CC1 | - | - | - | 0 | - | -
COc1ccc(OCCSc2nc(C)c(Cc3ccccc3)c(=O)[nH]2)cc1 | 0 | 0 | 0 | 0 | -38.8! | 0
S=C(Nc1ccc(N2CCOCC2)cc1)Nc1ccc2nc(-c3ccco3)c(-c3ccco3)nc2c1 | 0 | 0 | 0 | 0 | 0 | 57
Cn1nc(-c2ccc(C(=O)Nc3cccc(Cl)c3)cc2)c2ccccc2c1=O | 0 | 0 | 0 | 0 | -37 | 0
CC(=O)c1c(C)[nH]c(C(=O)OCC(=O)c2c[nH]c3ccccc23)c1C | 0 | 0 | 0 | 0 | -31 | 0
CCc1ccc2occ(CC(=O)NCc3ccccc3)c2c1 | 0 | 0 | 0 | 0 | 0 | 49
N#CCc1nn(Cc2ccc(F)cc2)c(=O)c2ccccc12 | 0 | 0 | 0 | 0 | -32 | 0
O=C(Nc1ccc2ccccc2n1)c1cccc[n+]1[O-] | - | - | - | 0 | - | -
